# Source: PubChem BioAssay (NCATS)
# Records with an inconclusive call do not appear. Values without a mark were called inactive. Active and inactive are the calls of the source. Calls follow the shape of the dose curve; as a rule, active = well fitted inhibition curve with a large enough effect; inconclusive = small, poorly fitted or top-dose-only effect; inactive = flat fitted curve, though single readings scatter.
# Experiments:
# Experiment in all cases: Cytotoxic Profiling of Annotated Libraries Using Quantitative High-Throughput Screening (AID 1296008); also: nearly all actives have a fitted effect of over 60% in size
# Settings in all cases: Five cell lines viability, CellTiter-Glo ATP luminescence, 48-72 h; max response: hits give low values
# HEK293 = tested on: HEK293
# Summary of the method: (§1)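 Compounds were pin-transferred onto cells and incubated 48 or 72 hr at 37 degree Celsius, 95% humidity. CellTiter-Glo was added, plates sat 10 min at room temperature, then ATP-coupled luminescence was imaged as the viability read-out.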
# HaCat = tested on: HaCat
# Summary of the method: as §1
# KB-3-1 = tested on: KB-3-1
# Summary of the method: as §1
# NIH3T3 = tested on: NIH3T3
# Summary of the method: as §1
# % is scaled to controls: 0 for no effect and ±100 for the full control effect; potency is read from the fitted curve at half-maximal effect.
smiles,measurement,setting,value
CC1CC(=O)C2=C(CCC3(O)C(O)c4c(O)cccc4C(=O)C23O)C1 (configuration not stated),max response,HEK293,-13.5%
same,max response,HaCat,-7.44%
same,max response,KB-3-1,6.8%
same,max response,NIH3T3,1.72%
Cc1ccccc1C#Cc1ccc(CCC(=O)O)cc1,max response,HEK293,-13.9%
same,max response,HaCat,-15.6%
same,max response,KB-3-1,-11.6%
same,max response,NIH3T3,-10.2%
CC(=O)O[C@H]1[C@@H](O)[C@H](O[C@H]2[C@@H]3C=CO[C@@H](O[C@H]4O[C@@H](CO)[C@H](O)[C@@H](O)[C@@H]4O)[C@@H]3[C@@]3(CO)O[C@@H]23)O[C@@H](C)[C@@H]1OC(=O)/C=C/c1ccccc1,max response,HEK293,4.7%
same,max response,HaCat,-2.99%
same,outcome,KB-3-1,inactive
same,max response,NIH3T3,-6.79%
CCOc1cc2ncc(C#N)c(Nc3ccc(F)c(Cl)c3)c2cc1NC(=O)/C=C/CN(C)C,Potency,HEK293,1.64 µM (active)
same,Potency,HaCat,0.0259 µM (active)
same,Potency,KB-3-1,5.8 µM (active)
same,Potency,NIH3T3,3.66 µM (active)
Clc1cc2c(NC3CCCC3)nnc(-c3ccncc3)c2cc1Cl,max response,HEK293,-9.96%
same,max response,HaCat,-55.6%
same,max response,KB-3-1,2.36%
same,max response,NIH3T3,-2.41%
CC1(c2nc3c(C(N)=O)cccc3[nH]2)CCCN1 (configuration not stated),max response,HEK293,-22.9%
same,max response,HaCat,-9.07%
same,outcome,KB-3-1,inactive
same,max response,NIH3T3,-5.13%
N#Cc1cnc2cnc(NCc3cccnc3)cc2c1Nc1ccc(F)c(Cl)c1,Potency,HEK293,3.66 µM (active)
same,Potency,HaCat,20.6 µM (active)
same,max response,KB-3-1,-15.8%
same,max response,NIH3T3,-8.77%
OC[C@H]1O[C@@H](OC[C@H]2O[C@@H](OC/C=C/c3ccccc3)[C@H](O)[C@@H](O)[C@@H]2O)[C@@H](O)[C@@H]1O,max response,HEK293,4.4%
same,max response,HaCat,-0.518%
same,outcome,KB-3-1,inactive
same,max response,NIH3T3,2.42%
